Source: ChEMBL document CHEMBL2218924, “A broad activity screen in support of a chemogenomic map for kinase signalling research and drug discovery” (Biochem J, 2013)

molecular target: T1, Testis-specific serine/threonine-protein kinase 2 (Homo sapiens) (UniProt Q96PF2); details: at 1 µM
T1 sequence (whole entry): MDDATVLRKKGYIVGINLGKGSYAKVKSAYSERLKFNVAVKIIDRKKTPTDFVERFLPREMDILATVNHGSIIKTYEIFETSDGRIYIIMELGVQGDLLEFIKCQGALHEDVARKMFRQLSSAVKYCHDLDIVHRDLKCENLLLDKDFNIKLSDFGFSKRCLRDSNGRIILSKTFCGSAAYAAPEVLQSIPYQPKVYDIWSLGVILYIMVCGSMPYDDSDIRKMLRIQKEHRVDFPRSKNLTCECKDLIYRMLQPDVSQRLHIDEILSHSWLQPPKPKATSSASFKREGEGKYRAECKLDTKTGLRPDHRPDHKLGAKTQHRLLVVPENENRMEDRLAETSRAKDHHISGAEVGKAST

SMILES | residual activity [%]
Cc1nc(-c2ccccc2)c(-c2ccncc2)o1 | 97
Oc1ccc(-c2nc(-c3ccc(F)cc3)c(-c3ccncc3)[nH]2)cc1 | 103
Oc1n[nH]c2nnc(-c3c(-c4ccccc4)nn4ccccc34)cc12 | 95
O=C1c2ccccc2-[n+]2ccc3c([nH]c4ccccc43)c21 | 98
CC(=O)O/N=C1\C(=C2\C(=O)Nc3cc(Br)ccc32)Nc2ccccc21 | 79
Oc1cccc(-c2nc(N3CCOCC3)c3oc4ncccc4c3n2)c1 | 93
O=c1cc(N2CCNCC2)oc2c(-c3ccccc3)cccc12 | 92
N#Cc1cnc2cnc(NCc3cccnc3)cc2c1Nc1ccc(F)c(Cl)c1 | 14
Cc1cccc(-c2[nH]c(C(C)(C)C)nc2-c2ccc3c(c2)OCO3)n1 | 93
CO[C@@H]1[C@H](N(C)C(=O)c2ccccc2)C[C@H]2O[C@]1(C)n1c3ccccc3c3c4c(c5c6ccccc6n2c5c31)C(=O)NC4 | 51
O=Nc1c(-c2c(O)[nH]c3ccccc23)[nH]c2ccccc12 | 95
Cc1ccc(S(=O)(=O)/C=C/C#N)cc1 | 92
Cn1c2ccccc2c2c3c(c4c5ccccc5n(CCC#N)c4c21)CNC3=O | 64
Cc1cc(Nc2nc(-c3ccccc3)nc3ccccc23)n[nH]1 | 96
Cn1sc(=O)n(Cc2ccccc2)c1=O | 88
Nc1nc(Nc2ccc(S(N)(=O)=O)cc2)nn1C(=O)c1c(F)cccc1F | 103
Cn1nc2c3c(cccc31)C(=O)c1ccccc1-2 | 79
N#C/C(=C(\N)Sc1ccc(N)cc1)c1ccccc1C(F)(F)F | 62
N#C/C(=C1/Nc2ccccc2S1)c1ccnc(NCCc2cccnc2)n1 | 82
COc1cccc(-c2cc(=O)c3ccccc3o2)c1N | 89

SMILES | residual activity [%]
COc1ccc(CNc2nc(N(CCO)CCO)nc3c2ncn3C(C)C)cc1 | 98
c1ccc2c(-c3ccncc3)c[nH]c2c1 | 100
CCN1/C(=C/C(C)=O)Sc2ccc(OC)cc21 | 77
O=C(c1ccccc1)c1ccc(N2CCOCC2)cc1O | 87
O=C(Nc1cccc(Nc2cc(Nc3cccc(C(F)(F)F)c3)ncn2)c1)C1CC1 | 91
O=C1Cc2c([nH]c3ccc(Br)cc23)-c2ccccc2N1 | 96
CC(C)n1cnc2c(NCc3ccccc3)nc(NCCCO)nc21 | 86
CC(C)[C@H](CO)Nc1nc(Nc2cc(N)cc(Cl)c2)c2ncn(C(C)C)c2n1 | 91
O=C(c1cc2cc(O)ccc2[nH]1)c1cc2cc(O)ccc2[nH]1 | 77
CSc1nc(-c2ccc(F)cc2)c(-c2ccnc(NC(C)c3ccccc3)c2)[nH]1 (stereo not given) | 98
O=C(O)c1ccc2c3c1cccc3c(=O)n1c3ccccc3nc21 | 118
Nc1ccc2ncnc(NCCc3ccc(Oc4ccccc4)cc3)c2c1 | 106
CC(C)(C)n1nc(Cc2cccc3ccccc23)c2c(N)ncnc21 | 104
c1ccc(-c2n[nH]cc2-c2ccnc3ccccc23)nc1 | 96
CCN(CC)CCCCN1c2ccccc2Oc2ccc(Cl)cc21 | 109
COc1cc2ncc(-c3ccccc3)nc2cc1OC | 76
Cc1cncc2cccc(S(=O)(=O)N3CCCN(C(=O)CN)C[C@H]3C)c12 | 80
COc1cc2ncnc(Nc3ccc(Oc4ccccc4)cc3)c2cc1OC | 97
Nc1cccc(-c2cc3c(Oc4cccc(O)c4)ncnc3[nH]2)c1 | 82
O=C(Nc1nc2ccccc2n1CCN1CCOCC1)c1cccc([N+](=O)[O-])c1 | 102
